According to PubChem BioAssay (Tox21):
Results filed as inconclusive are left out. Entries that show only a call come without a potency. Activity calls are given as the source filed them. The call rests on the fitted dose curve; in most records, active means well fitted cell-killing curve with a large enough effect in the repeat runs; inconclusive means weak or mixed curves, or effect the other way; inactive means flat fitted curve, though single readings scatter.

Assay: qHTS assay to identify small molecule antagonists of the androgen receptor (AR) signaling pathway using the MDA cell line - cell viability counter screen (AID 743041; further: nearly all actives have a fitted effect of over 45% in size)
Conditions: MDA-kb2 viability, CellTiter-Fluor, 16 h, cells co-treated with R1881 androgen agonist; series mostly up to 70.3 µM
Excerpt: National Center for Advancing Translational Sciences [NCATS]
NIH Chemical Genomics Center [NCGC]
U.S. Environmental Protection Agency [EPA]
National Institutes of Environmental Health Sciences [NIEHS]
National Toxicology Program [NTP]
U.S. Food and Drug Administration [FDA]
Androgen receptor (AR), a nuclear hormone receptor, plays a critical role in AR-dependent prostate cancer and other androgen related diseases. Endocrine disrupting chemicals (EDCs) and their interactions with steroid hormone receptors like AR may cause disruption of normal endocrine function as well as interfere with metabolic homeostasis, reproduction, developmental and behavioral functions. To identify the compounds that inhibit AR signaling, MDA-kb2 AR-luc cell line (from ATCC, deposited by Wilson et al.) was used to screen the Tox21 10K compound library. MDA-kb2 AR-luc cell line is human breast carcinoma cell line that was stably transfected with a luciferase reporter gene under control of the MMTV promoter containing response elements for both androgen receptor (AR) and glucocorticoid receptor (GR). The cytotoxicity of the Tox21 compound library against the MDA-kb2 AR-luc cell line was tested in parallel by measuring the cell viability using CellTiter-Fluor assay (Promega, Madison, WI) in the same wells.
Tox21 Assay Protocol Summary:
MDA-kb2 AR-luc cells were dispensed at 3,000 cells/4 uL/well of culture medium into white wall/solid-bottom 1536-well plates using a Multidrop Combi (ThermoFisher Scientific, Waltham, MA) dispenser. After the assay plates were incubated at a 37C and 0% CO2 for 5 hr, 23 nL of compounds dissolved in DMSO, positive controls or DMSO only was transferred to the assay plate by a Pintool station (Kalypsys, San Diego, CA), followed by addition of 1 uL of agonist (R1881) in culture medium using a Bioraptr Flying Reagent Dispenser (FRD) workstation (Beckman Coulter, Indianapolis, IN, USA). The plates were incubated at a 37C and 0% CO2 for 16 h. After 15.5 h incubation, 1uL of CellTiter-Fluor reagent (Promega) was added using a Bioraptr FRD to each plate for measuring cytotoxicity. The fluorescence intensity was quantified on a ViewLux plate reader (PerkinElmer, Shelton, CT) following 30 min incubation at 37C and 0% CO2.

Compound | Potency
Clc1cccc(C(Cl)(Cl)Cl)n1 | inactive
CNC(=O)Oc1cccc2c1OC(C)(C)C2 | inactive
Oc1ccc(Cl)cc1Cc1ccccc1 | inactive
CCOP(=O)(OCC)OCC | inactive
CCCCCCCCCCCCCl | inactive
CCCCSP(=O)(SCCCC)SCCCC | inactive
NN=C(N)N | inactive
CCOP(=S)(OCC)SCSC(C)(C)C | inactive
C[C@]12CCC(=O)C=C1CC[C@@H]1[C@@H]2CC[C@@]2(C)[C@H]1CC[C@]2(C)O | inactive
c1ccc2c(c1)Nc1ccccc1S2 | inactive
C=CC(Cl)CCl (stereo not given) | inactive
O=NN(c1ccccc1)c1ccccc1 | inactive
COP(=S)(OC)Oc1ccc(S(=O)(=O)N(C)C)cc1 | inactive
CCOS(=O)(=O)OCC | inactive
CNC(=O)CSP(=S)(OC)OC | inactive
CCCCOC(=O)COC(=O)c1ccccc1C(=O)OCCCC | inactive
CCN(CC)C(=O)C(C)Oc1cccc2ccccc12 (stereo not given) | inactive
Clc1ccccc1-c1nnc(-c2ccccc2Cl)nn1 | inactive
CCC1(c2ccc(N)cc2)CCC(=O)NC1=O (stereo not given) | inactive
Clc1cccc(Cl)c1 | inactive

Compound | Potency
O=C1C(Cl)=C(Cl)C(=O)c2ccccc21 | inactive
Nc1ncn[nH]1 | inactive
OC(c1ccc(Cl)cc1)(c1cncnc1)c1ccccc1Cl (stereo not given) | inactive
COP(=S)(OC)SCn1nnc2ccccc2c1=O | inactive
CC(C)Nc1nc(Cl)nc(NC(C)C)n1 | inactive
CCOP(=S)(OCC)SCn1c(=O)oc2cc(Cl)ccc21 | inactive
Cc1cccc(N=Nc2ccc(N(C)C)cc2)c1 | inactive
COP(=O)(NC(C)=O)SC (stereo not given) | inactive
CCC/C=N/O | inactive
CCCCC(C#N)(Cn1cncn1)c1ccc(Cl)cc1 (stereo not given) | inactive
CCNc1nc(Cl)nc(NC(C)(C)C#N)n1 | inactive
C[N+](C)(C)CC(=O)O | inactive
N#CC(c1ccccc1)c1ccccc1 | inactive
Clc1ccc(C(Cl)(Cl)Cl)cc1 | inactive
Nc1ccc2ccccc2c1 | inactive
C=C(C)C#N | inactive
CN(C)P(=O)(N(C)C)N(C)C | inactive
Cc1ccc([N+](=O)[O-])cc1 | inactive
COc1ccc(CO)cc1 | inactive
COC(=O)Nc1nc2ccccc2[nH]1 | inactive
